High-throughput results from PubChem.
Compounds with a hit are over-represented: about 10% of the library has one in this group of screens.
FLuc inh-1 – Photinus pyralis luciferase inhibition. P08659. purified P. pyralis luciferase, luminescence, biochemical. Potency, µM (highest dose often 115 µM), most hits filed as inhibitors. 76,000 compounds, 2.5% hits; note: % is set by controls: 0 for no effect and ±100 for the full control effect; nearly all actives have a fitted effect of over 65% in size
Target sequence (P08659 whole entry, looked up): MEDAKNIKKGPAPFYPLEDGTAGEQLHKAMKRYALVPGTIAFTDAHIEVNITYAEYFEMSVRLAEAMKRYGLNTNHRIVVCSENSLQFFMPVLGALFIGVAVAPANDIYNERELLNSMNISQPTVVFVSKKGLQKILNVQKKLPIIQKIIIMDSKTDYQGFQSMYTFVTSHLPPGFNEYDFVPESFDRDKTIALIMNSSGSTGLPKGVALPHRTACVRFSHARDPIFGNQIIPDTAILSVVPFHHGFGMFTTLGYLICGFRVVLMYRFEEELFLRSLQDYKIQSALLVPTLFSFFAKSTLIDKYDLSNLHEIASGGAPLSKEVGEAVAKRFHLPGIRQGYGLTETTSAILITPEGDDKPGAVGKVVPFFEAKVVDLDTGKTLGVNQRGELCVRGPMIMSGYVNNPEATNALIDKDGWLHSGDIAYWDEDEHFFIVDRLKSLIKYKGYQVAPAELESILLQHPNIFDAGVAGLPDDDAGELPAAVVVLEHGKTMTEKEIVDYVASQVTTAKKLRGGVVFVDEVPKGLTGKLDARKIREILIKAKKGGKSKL
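Biochemical qHTS: compound (6-point titration) added to 10uM D-luciferin plus 10uM ATP in Tris acetate pH 7.5 buffer with Mg, Tween-20 and BSA, then purified enzyme at 10nM; light output imaged.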
GPT2 inh – GPT2 alanine aminotransferase inhibition; Q8TD30; Recombinant GPT2, coupled pyruvate oxidase/HRP Amplex Red fluorescence; Potency, µM (top dose mostly 57.7 µM), for inactives: top-dose activity change, negative = inhibition, actives largely listed as inhibitors; 100,000 compounds, 0.25% hits; AID 1671188; note: % is set by controls: 0 for no effect and ±100 for the full control effect; nearly all actives have a fitted effect of over 60% in size
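Fluorescence of coupled pyruvate oxidase/HRP/Amplex Red system (50uM Amplex, 30 min, dark) reports pyruvate formed by GPT2. Enzyme reaction: 10ng/uL GPT2, 2mM L-alanine, 250uM a-KG, 30 min room temperature, pH 7.5; 50uM AOA control.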
3T3 cytotox – kills NIH 3T3 cells; Potency, µM (series often up to 96.7 µM), without a hit: at the top dose activity change, negative = cytotoxicity, actives largely listed as inhibitors; AID 1345082; 94,000 compounds, 4.3% hits; NIH 3T3 viability, CellTiter-Glo ATP luminescence, 48-72 h; note: % is set by controls: 0 for no effect and ±100 for the full control effect; nearly all actives have a fitted effect of over 55% in size
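Cytotoxicity is measured as loss of cellular ATP: NIH 3T3 cells (400/well) are exposed to compound for 48 or 72 hr at 37 °C, then CellTiter-Glo luminescence is imaged after 10 min at room temperature.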
hNpr1 antagonist – blocks ANP-stimulated signaling of human Npr1 receptor | AID 1347048 | 76,000 compounds, 1.6% hits | HEK293 hNpr1 GloSensor cGMP, ANP-stimulated luminescence | Potency, µM (doses to about 46.3 µM), without a hit: at the highest dose activity change, negative = inhibition, most hits filed as inhibitors; calls by dose curve; note: % is set by controls: 0 for no effect and ±100 for the full control effect; nearly all actives have a fitted effect of over 60% in size
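Compound pre-incubated 30 min at room temperature on GloSensor-loaded HEK293 cells stably carrying hNpr1 and the pGS-40F cGMP biosensor. Stimulation uses hNppA at 0.1 nM final; luminescence is taken at baseline and 20 min post-agonist.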
HEK293 tox – kills HEK 293 cells; HEK 293 viability, ATP luminescence (CellTiter-Glo), 48-72 h; Potency, µM (doses to about 115 µM), without a hit: top-dose activity change, negative = cytotoxicity, hits mostly inhibitors; 94,000 compounds, 6.6% hits; note: % is set by controls: 0 for no effect and ±100 for the full control effect; nearly all actives have a fitted effect of over 60% in size
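ATP-coupled CellTiter-Glo luminescence served as viability read-out, recorded 10 min after reagent addition at room temperature. HEK 293 cells, 250 cells/well, had been incubated with pintool-transferred compound for 48 or 72 hr at 37 degree Celsius.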
FLuc SDR no ATP – stabilizes firefly luciferase without ATP; Potency, µM (highest dose often 32.7 µM), for inactives: at the top dose activation (signal gain), hits mostly activators; shares compounds with FLuc inh-1; AID 1963318; Purified FLuc-C-HiBiT, Nano-Glo HiBiT luminescence, no ATP; 1,300 compounds, 7.8% hits; note: nearly all actives have a fitted effect of over 55% in size
FLuc SDR ATP – stabilizes firefly luciferase with ATP present; shares compounds with FLuc inh-1; purified FLuc-C-HiBiT + ATP, HiBiT complementation luminescence; Potency, µM (top dose mostly 32.7 µM), without a hit: top-dose activation (gain of signal), usual class: activators; 1,300 compounds, 8.7% hits; AID 1963319;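 note: signal reports ligand binding via conformational change of the enzyme rather than luciferase catalysis; % of control where 0% means no effect; nearly all actives have a fitted effect of over 55% in size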
FLuc inh-2 – firefly luciferase enzyme inhibition; 1,300 compounds, 42% hits; Potency, µM (titrated, usually from 32.7 µM), inactives show top-dose activity change, negative = inhibition, actives largely listed as inhibitors; purified FLuc-C-HiBiT enzyme, luciferin luminescence; shares compounds with FLuc inh-1; note: % is set by controls: 0 for no effect and ±100 for the full control effect; nearly all actives have a fitted effect of over 70% in size
Active calls of the source: *; i = inactive; ? = inconclusive; · = no result shown; [ ] = remark or other dose. Unless noted, calls come from the whole dose curve; as a rule, active = well fitted curve in the direction sought with a large enough effect; inconclusive = small, poorly fitted or top-dose-only effect, or another doubt; inactive = no such curve, though single readings can be large; an effect the other way counts as inactive or inconclusive. Potency is the fitted concentration of half-maximal effect.

SMILES | FLuc inh-1 | GPT2 inh | 3T3 cytotox | hNpr1 antagonist | HEK293 tox | FLuc SDR no ATP | FLuc SDR ATP | FLuc inh-2
O=C1CCC2(C(=O)NCCc3ccccc3)CCCC=C2N1c1ccccc1 (centres undefined) | 3.2µM* | i | -14% | -23% | ? | 11% | 20% | ?
COc1cccc(-c2nc3cc(NC(=O)c4ccc(C)c([N+](=O)[O-])c4)ccc3s2)c1 | · | · | · | · | · | 9% | 9% | -15%
O=C(Nc1ccccc1-c1nc2ccccc2s1)c1ccc(F)cc1 | · | · | · | · | · | 8% | 7% | -7%
CCOc1ccc(C(=O)Nc2onc3c2CCCC3)cc1 | · | · | · | · | · | ? | 7µM* | 2µM*
Cc1cc(-c2nc3cc(F)ccc3s2)ccc1N | · | · | · | · | · | ? | ? | 1.1µM*
CC(=O)N1CC2(CCN(CC3CC3)C2)Cc2ccccc21 (centres undefined) | · | -6%[88.5 µM] | -9%[138 µM] | · | -7%[172 µM] | · | · | ·
CCC(C)NC(=O)Cn1c(C)ccc(NC(=O)Nc2ccc(C)cc2)c1=O (centres undefined) | 2µM* | -12% | ? | -23% | ? | 3.1µM* | ? | 1.2µM*
Cc1ccc(OCC(=O)Nc2cccc(C(=O)OCc3cc(=O)n4nc(C)sc4n3)c2)cc1 | · | · | · | · | · | 20% | ? | ?
COc1ccc(CN2CCC3(C2)C(=O)Nc2ccccc23)cc1 (centres undefined) | · | i | -1% | · | ? | · | · | ·
COC(=O)CNC(=O)c1cc(-c2cccc(F)c2)nc2c1cnn2C | · | · | ? | · | -13%[172 µM] | · | · | ·
O=C(O)c1cn(C2CC2)c2cc(Cl)c(F)cc2c1=O | · | i | · | · | · | · | · | ·
C#CCn1c(/C=C/c2ccc(Cl)cc2)nc2ccccc21 | · | · | · | · | · | 3.9µM* | ? | 0.62µM*
COc1cccc([S+](=O)([O-])N2CCC(N3C(=O)c4c(c(C)nn4-c4ccccc4)C3C)CC2)c1 (centres undefined) | · | · | -13% | · | -25% | · | · | ·
O=C(C1CCCN1C(=O)C1CC1)N1CCC(N2CCOCC2=O)CC1 (centres undefined) | · | i | -2% | · | 4% | · | · | ·
N#Cc1cccnc1-c1cccc(C(=O)NCCNC(=O)c2ccccc2F)c1 | · | i | -16% | · | -13% | · | · | ·
O=C(Nc1ccccc1)C1CCN(C(=O)c2ncn3c2COC(c2ccc(F)cc2)C3)CC1 (centres undefined) | ? | 1% | -2% | -7% | 4% | · | · | ·
COc1ccc(-c2nc3ccccc3s2)cc1NC(=O)c1cc2ccccc2o1 | · | · | · | · | · | 7% | 7% | -4%
Fc1ccc(-c2cn3cc(Cc4ccccc4Cl)sc3n2)cc1 | · | · | · | · | · | ? | ? | 0.99µM*
CC(C)Oc1ccc(C(=O)N2CC(c3nnc(C(C)C)o3)C3(CCOCC3)C2)cc1 (centres undefined) | i | i | -10% | 2% | -14% | · | · | ·
Cc1ccc(CNC(=O)c2ccc3c(c2)CN(Cc2cnn(C)c2C)CCO3)cc1 | i | -6% | -9% | ? | ? | 14% | 8% | -7%
Cc1ccc(-n2nc(C)c([C@H]3C=C[C@@H](OC(=O)Nc4cccc(C(F)(F)F)c4)C3)c2C)cc1Cl | 11µM* | -9% | ? | ? | 32µM* | 14% | 12% | -9%
CCc1nc2c(c(-c3ccc(OC)cc3)n1)CCN(Cc1cccc3ccccc13)CC2 | · | -5% | ? | · | ? | · | · | ·
CCN(Cc1cnn(CC)c1)C(=O)C1CCN(C(=O)N2CC3CC(C2)[C@H]2CCCC(=O)N2C3)CC1 (some centres undefined) | i | i | i | 0% | 0% | · | · | ·
CN(CCO)c1ccc(-c2nc(CCCc3ccccc3)no2)cn1 | 6.3µM* | -10% | -29% | 0% | ? | 15% | 14% | ?
CCSc1ccccc1C(=O)Nc1ccc(-c2nc3ccccc3s2)c(O)c1 | · | · | · | · | · | 14% | 10% | -3%
SMILES | FLuc inh-1 | GPT2 inh | 3T3 cytotox | hNpr1 antagonist | HEK293 tox | FLuc SDR no ATP | FLuc SDR ATP | FLuc inh-2
Cc1ccc(CNC(=O)c2ccc3c(c2)CN(Cc2ccncc2F)CCO3)cc1 | i | -8% | ? | ? | ? | · | · | ·
Cc1cccc(OCCc2noc(C3CN(C(=O)Nc4ccc5c(c4)OCCO5)C3)n2)c1 | 3.5µM* | 1% | ? | ? | ? | ? | 20% | 7µM*
CCN1CCN(c2csc3ccc(Cl)cc3c2=O)CC1 | · | · | · | · | · | 21% | 15% | ?
CCc1noc([C@@H]2CC(F)(F)CN2C(=O)C2CCOCC2)n1 | i | i | 2% | 0% | ? | · | · | ·
COc1ccc(CN2Cc3[nH]cnc3C[C@H]2C(=O)NCc2ccc(Cl)cc2)c2ccccc12 | i | ? | ? | ? | ? | · | · | ·
CN(C)CCCOCC1(C)COc2ccc(C(=O)N3CCOCC3)cc2N1 (centres undefined) | i | -20%[88.5 µM] | ? | -1%[70.6 µM] | 4%[172 µM] | · | · | ·
COc1ccc(-c2cc(C(=O)NCc3ccnc(N)c3)c3c(c2)ncn3C)cc1 | i | -6%[88.5 µM] | ? | -8%[70.6 µM] | ? | · | · | ·
Cc1ccc2nc(-c3ccc(NC(=O)COc4c(C)ccc(C)c4C)cc3)sc2c1 | · | · | · | · | · | 17% | 15% | ?
Cc1nn(-c2ccccc2)c2c1C(C(C)C)N(C1CCN(C(=O)c3ccc(C(F)(F)F)cc3)CC1)C2=O (centres undefined) | · | · | 0% | · | 3% | · | · | ·
Cc1ccc2nc(-c3ccc(NC(=O)Cc4ccccc4)cc3)sc2c1 | · | · | · | · | · | 13% | 14% | ?
O=C(NCc1ccccc1F)c1ccc2c(c1)CN(Cc1cc(F)c(F)c(F)c1)CCO2 | i | i | ? | -5% | ? | · | · | ·
Cc1ccc(-n2ncc3c(N4CCCCC4)ncnc32)cc1 | · | · | · | · | · | 1.8µM* | 1.1µM* | 0.2µM*
CCCn1c(C)cnc1CC1CCN(C(=O)C2(c3ccc(OC)cc3)CC2)C1 (centres undefined) | 6.3µM* | -21% | -25% | -21% | 28µM* | 12% | 17% | -14%
O=[S+]([O-])(NCC1CN(Cc2ccc3c(c2)CCO3)CC12CN(c1ccccc1)C2)c1ccccc1 (centres undefined) | i | -6% | ? | -14% | ? | · | · | ·
Cc1ccccc1CCNC(=O)c1ccc2c(c1)nc1n2CCOC1 | · | · | · | · | · | 12µM* | ? | 5µM*
O=C(Nc1cccnc1)c1nc2c(o1)CCN(Cc1nccs1)CC2 | · | · | · | · | · | 25%[49.3 µM] | 17%[49.3 µM] | ?
Fc1ccc(-c2nnc3ccc(Nc4ccc(N5CCOCC5)cc4)nn23)nc1 | i | ? | ? | -1%[70.6 µM] | ? | · | · | ·
